Usually AC50 stands for the midpoint of the concentration-response curve, whichever way the signal moves.

Results on 15 molecules are retold here after PubChem BioAssay (EPA / NIEHS).

Calls of active or inactive are those of the source. How the source made its calls: active means hit-call score of the fitted dose curve at least 0.9, where 1 is the maximum; inactive means score below 0.9.

Read-out in experiment [1]: Urokinase-type plasminogen activator receptor (uPAR), PLAUR (gene 5329)
The experiment can be described thus: BSK_BE3C_uPAR: BioMAP Diversity Plus: BE3C Assay for Urokinase-type plasminogen activator receptor (uPAR) Biomarker Activity (AID 2283039).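 On outcome: uPAR protein level measured by ELISA on the cells; cells exposed to compound for one day before measurement.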 As to conditions: primary human bronchial epithelial cells; actives raise or lower the signal. Put shortly:
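ELISA readout of uPAR on human lung primary bronchial epithelial cells, 24 h post-dosing. Bidirectional curve fit relative to DMSO vehicle baseline; gain or loss of signal both scored.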

Read-out in experiment [2]: Interleukin-6 (IL6), IL6 (gene 3569)
Nature of the experiment: BSK_CASM3C_IL6: BioMAP Diversity Plus: CASM3C Assay for Interleukin-6 (IL6) Biomarker Activity for (AID 2283040). As to conditions: primary human coronary artery smooth muscle cells; actives raise or lower the signal.

Read-out in experiment [3]: Tissue plasminogen activator (tPA), PLAT (gene 5327)
Nature of the experiment: BSK_BE3C_tPA: BioMAP Diversity Plus: BE3C Assay for Tissue plasminogen activator (tPA) Biomarker Activity (AID 2283041).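 On outcome: tPA level quantified by ELISA one day after compound addition.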 As to conditions: primary human bronchial epithelial cells; actives raise or lower the signal. The procedure, abridged:
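ELISA read-out of tPA on human primary bronchial epithelial cells, 24 h post-dosing; bidirectional fit vs DMSO negative control/baseline.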

Read-out in experiment [4]: Interleukin-8 (IL8), CXCL8 (gene 3576)
Nature of the experiment: BSK_CASM3C_IL8: BioMAP Diversity Plus: CASM3C Assay for Interleukin-8 (IL8) Biomarker Activity (AID 2283042).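 Further: IL-8 protein level quantified by ELISA.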 As to conditions: primary human coronary artery smooth muscle cells; actives raise or lower the signal.

Read-out in experiment [5]: Human Leukocyte Antigen - DR isotype (HLADR), HLA-DRA (gene 3122)
Nature of the experiment: BSK_CASM3C_HLADR: BioMAP Diversity Plus: CASM3C Assay for Human Leukocyte Antigen - DR isotype (HLADR) Biomarker Activity (AID 2283043).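 Further: cell-surface HLA-DR protein level quantified by ELISA.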 As to conditions: primary human coronary artery smooth muscle cells; actives raise or lower the signal.

Read-out in experiment [6]: Macrophage colony-stimulating factor (MCSF), CSF1 (gene 1435)
The experiment can be described thus: BSK_CASM3C_MCSF: BioMAP Diversity Plus: CASM3C Assay for Macrophage colony-stimulating factor (MCSF) Biomarker Activity (AID 2283044).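 Further: M-CSF protein amount quantified by ELISA after 24 h exposure.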 The note with it: primary human coronary artery smooth muscle cells; actives raise or lower the signal.

Read-out in experiment [7]: Low-density lipoprotein receptor (LDLR), LDLR (gene 3949)
Nature of the experiment: BSK_CASM3C_LDLR: BioMAP Diversity Plus: CASM3C Assay for Low-density lipoprotein receptor (LDLR) Biomarker Activity (AID 2283045).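 Further: LDLR protein level on the cell surface quantified by ELISA.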 As to conditions: primary human coronary artery smooth muscle cells; actives raise or lower the signal.

Read-out in experiment [8]: Monocyte Chemoattractant Protein-1 (MCP1), CCL2 (gene 6347)
The experiment can be described thus: BSK_CASM3C_MCP1: BioMAP Diversity Plus: CASM3C Assay for Monocyte Chemoattractant Protein-1 (MCP1) Biomarker Activity (AID 2283046).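 Further: MCP-1 level quantified by ELISA 24 h after dosing.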 The note with it: primary human coronary artery smooth muscle cells; actives raise or lower the signal.

A short description of experiment [9]: BSK_CASM3C_Proliferation: Cell Proliferation Assessment in the BioMAP Diversity Plus: CASM3C Assay (AID 2283047).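 Further: sulforhodamine B total protein stain as relative cell number at 560 nm; sub-confluent cells exposed 48 h before staining; fitted both ways against DMSO so gain or loss of cell number.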 As to conditions: primary human coronary artery smooth muscle cells.
Read-out in experiment [10]: Monokine induced gamma interferon (MIG), CXCL9 (gene 4283)
The experiment can be described thus: BSK_CASM3C_MIG: BioMAP Diversity Plus: CASM3C Assay for Monokine induced gamma interferon (MIG) Biomarker Activity (AID 2283048).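 Further: MIG protein level measured by ELISA.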 As to conditions: primary human coronary artery smooth muscle cells; actives raise or lower the signal.

As to `S=C([S-])NCCNC(=S)[S-].[Mn+2]`, the result in experiment [1], in experiment [3], in experiment [4], in experiment [5], in experiment [6] and in experiment [7] was inactive. The outcome in experiment [8] and in experiment [10] was inactive. Moreover, the AC50 is 12.2 µM (active) in [2] and 29.9 µM (active) in experiment [9].

With `CCSC(=O)N(CC(C)C)CC(C)C`, the outcome in experiment [1], in experiment [2], in experiment [3], in [4], in experiment [5] and in experiment [6] was inactive. The outcome in experiment [7], in [8], in [9] and in experiment [10] was inactive.

As for `CCOC(=O)COc1cc(-n2ncc(C(F)(F)F)c(C)c2=O)c(F)cc1Cl`, the AC50 in [1] was 0.459 µM (active). In addition, the result in experiment [2], in [3], in experiment [4], in experiment [5], in experiment [6] and in [7] was inactive. Besides, the result in [8], in [9] and in experiment [10] was inactive.

On to `O=C(c1ccc(O)cc1O)c1ccc(O)cc1O`, for which the outcome in [1], in experiment [2], in experiment [3], in experiment [4], in experiment [5] and in [6] was inactive. Further, the result in experiment [7], in [8], in [9] and in [10] was inactive.

`c1ccc(Nc2ccccc2)cc1`: the outcome in [1], in experiment [2], in [3], in [4], in experiment [5] and in [6] was inactive. The result in experiment [7], in [8], in experiment [9] and in [10] was inactive.

Regarding `C#C[C@]1(O)CC[C@H]2[C@@H]3CCC4=CC(=O)CC[C@@H]4[C@H]3CC[C@@]21CC`, the result in [1], in experiment [2], in experiment [3], in [4], in [5] and in experiment [6] was inactive. Moreover, the outcome in [7], in experiment [8], in experiment [9] and in experiment [10] was inactive.

On to `CC(=O)[C@H]1CC[C@H]2[C@@H]3CCC4=CC(=O)CC[C@]4(C)[C@H]3CC[C@]12C`, for which the outcome in experiment [1], in [2], in [3], in experiment [4], in [6] and in experiment [7] was inactive. For the same molecule, the outcome in experiment [10] was inactive. Besides, the AC50 is 8.61 µM (active) in experiment [5], 3.95 µM (active) in [8] and 12.7 µM (active) in experiment [9].

As to `O=C(Nc1ccc([N+](=O)[O-])cc1Cl)c1cc(Cl)ccc1O`, the AC50 is 0.148 µM (active) in experiment [1]; 0.308 µM (active) in experiment [2]; 2.27 µM (active) in experiment [4]; 0.899 µM (active) in experiment [5]; 1.03 µM (active) in experiment [9]; 0.764 µM (active) in experiment [10]. Further, the result in [3], in experiment [6], in experiment [7] and in experiment [8] was inactive.

With `OB(O)O`, the result in [1], in experiment [2], in experiment [3], in [4], in experiment [5] and in [6] was inactive. In addition, the outcome in [7], in experiment [8], in [9] and in experiment [10] was inactive.

As to `CCCOC(=O)NCCCN(C)C`, in experiment [1], the AC50 was 0.148 µM (active). Further, the result in [2], in experiment [3], in experiment [4], in experiment [5], in [6] and in experiment [7] was inactive. Moreover, the outcome in experiment [8], in experiment [9] and in [10] was inactive.

For the molecule `Cc1nn(C)c(Oc2ccccc2)c1C=NOCc1ccc(C(=O)OC(C)(C)C)cc1`, the result in experiment [1], in experiment [2], in experiment [3], in [4], in experiment [5] and in experiment [6] was inactive. Besides, the outcome in [7], in [8] and in experiment [10] was inactive. Further, the half-maximal activity concentration (AC50) in [9] was 20 µM (active).

Take `COC(=O)c1ccc(CNS(C)(=O)=O)cc1S(=O)(=O)NC(=O)Nc1nc(OC)cc(OC)n1`: the result in experiment [1], in experiment [2], in experiment [3], in experiment [4], in experiment [5] and in experiment [6] was inactive. Moreover, the result in experiment [7], in experiment [8], in experiment [9] and in experiment [10] was inactive.

`O=C(O)c1ccccc1`: the outcome in experiment [1], in experiment [2], in experiment [3], in experiment [4], in experiment [5] and in experiment [6] was inactive. Besides, the result in experiment [7], in experiment [8], in experiment [9] and in [10] was inactive.

Consider `CC(C)CCCCCCc1ccc(O)cc1`, for which the AC50 in [1] was 33.3 µM (active); in experiment [2], 36.9 µM (active); in experiment [3] it was 14.5 µM (active); in [4] it was 36.2 µM (active); in experiment [5], 28.8 µM (active); in [6] it was 31.2 µM (active). Besides, the results for the AC50 in experiment [8], in [9] and in [10] were 34.3 µM (active), 15 µM (active) and 35.8 µM (active), respectively.

As for `CCCOC(=O)c1ccc(C(=O)OCCC)nc1`, the result in [1], in experiment [2], in [3], in experiment [4], in experiment [5] and in [6] was inactive. In addition, the outcome in experiment [7], in [8], in experiment [9] and in experiment [10] was inactive.
